Composite z-score and z-score data for 17 compounds are collected here from PubChem BioAssay.

Molecules are shown by their SMILES. The source made the active and inactive calls.

Assay [1] can be described thus: compounds binding Alexa647 anti-His antibody – biochemical, small-molecule microarray, 635 nm fluorescence, artefact control for SMM control protein annotation, primary screen (AID 1128).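 Note: score merges feature fluorescence with signal-to-noise for each printed compound spot.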 Particulars: higher = more signal.
In assay [2] the test system is Human papillomavirus type 1a E7 protein (residues 1-88). As to the kind of experiment: HPV1a E7 small-molecule binders, primary screen, biochemical, small-molecule microarray, residues 1-88, 635 nm (AID 1129). Particulars: small-molecule microarray binding, fluorescence 635 nm; higher = more signal.
Assay [3] concerns the target Focal adhesion kinase 1 (Homo sapiens) (UniProt Q05397). As to the kind of experiment: PTK2 protein binding on printed compound slides – biochemical, small-molecule microarray, 635/667 nm fluorescence, BSA, DTT, primary screen (AID 1130).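 Note: composite of spot emission at 667 nm and signal to noise over triplicate slides.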 The following applies: 635 nm fluorescence, higher = more signal.
In assay [4] the test system is Fibrinogen (Alexa647-labelled). As to the kind of experiment: Alexa647-fibrinogen binding to printed small molecules – biochemical, small-molecule microarray, 635/667 nm fluorescence, artefact control for SMM control-protein annotation, profiling panel (AID 1131).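 Note: z-score merges 667 nm fluorescence with per-spot signal-to-noise over triplicate slides.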 Particulars: fibrinogen-A647 binding fluorescence, higher = more signal.
Assay [5] addresses Follistatin (Homo sapiens) (UniProt P19883). The assay is described as follows: FST protein binding to printed compounds – biochemical, small-molecule microarray, 635/667 nm fluorescence, primary screen (AID 1132). The following applies: 635 nm fluorescence, higher = more signal.
In assay [6] the target is Fibroblast growth factor 2 (Homo sapiens) (UniProt P09038). The assay is described as follows: basic fibroblast growth factor binding to printed compounds – biochemical, small-molecule microarray, 635/667 nm fluorescence, primary screen (AID 1133). The following applies: FGF2, fluorescence 635/667, higher = more signal.
Assay [7] can be described thus: JC-1 mitochondrial potential readout, lung cancer cells – cell-based, A549, JC-1 fluorescence, basal, 24 h, 100 nL, profiling panel (AID 1138).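 Note: A549 lung adenocarcinoma cells under basal conditions with no added stimulus; test concentration not given here.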 The following applies: higher = more signal.
For assay [8], the system named is Lefty1. As to the kind of experiment: Lefty1 protein binding to printed compounds – biochemical, small-molecule microarray, 635/667 nm fluorescence, primary screen (AID 1139). The following applies: fluorescence 635/667, higher = more signal.
Assay [9] has as its system wheat germ agglutinin (Triticum aestivum), Alexa647-labelled. The assay is described as follows: Alexa647-WGA lectin binding to printed small molecules – biochemical, small-molecule microarray, 635/667 nm fluorescence, artefact control for SMM control-protein annotation, profiling panel (AID 1140).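 Note: score merges 667 nm feature emission with signal to noise over triplicate slides.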 The following applies: WGA-A647 binding, 635 nm fluorescence, higher = more signal.

Assay [10] concerns the target Luciferin 4-monooxygenase (Photinus pyralis) (UniProt P08659). As to the kind of experiment: inhibition of purified Photinus pyralis luciferase – biochemical, luminescence, purified enzyme, 2006 set, primary screen (AID 1141).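 Note: cell-free assay with purified firefly luciferase at 100 ng per well in PBS; test concentration not given here.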 The following applies: purified firefly luciferase, SteadyGlo luminescence, 30 min; higher = more signal, called active from +8 up or from −8 down.

Chain of Focal adhesion kinase 1 (Homo sapiens) (Q05397 whole entry, looked up): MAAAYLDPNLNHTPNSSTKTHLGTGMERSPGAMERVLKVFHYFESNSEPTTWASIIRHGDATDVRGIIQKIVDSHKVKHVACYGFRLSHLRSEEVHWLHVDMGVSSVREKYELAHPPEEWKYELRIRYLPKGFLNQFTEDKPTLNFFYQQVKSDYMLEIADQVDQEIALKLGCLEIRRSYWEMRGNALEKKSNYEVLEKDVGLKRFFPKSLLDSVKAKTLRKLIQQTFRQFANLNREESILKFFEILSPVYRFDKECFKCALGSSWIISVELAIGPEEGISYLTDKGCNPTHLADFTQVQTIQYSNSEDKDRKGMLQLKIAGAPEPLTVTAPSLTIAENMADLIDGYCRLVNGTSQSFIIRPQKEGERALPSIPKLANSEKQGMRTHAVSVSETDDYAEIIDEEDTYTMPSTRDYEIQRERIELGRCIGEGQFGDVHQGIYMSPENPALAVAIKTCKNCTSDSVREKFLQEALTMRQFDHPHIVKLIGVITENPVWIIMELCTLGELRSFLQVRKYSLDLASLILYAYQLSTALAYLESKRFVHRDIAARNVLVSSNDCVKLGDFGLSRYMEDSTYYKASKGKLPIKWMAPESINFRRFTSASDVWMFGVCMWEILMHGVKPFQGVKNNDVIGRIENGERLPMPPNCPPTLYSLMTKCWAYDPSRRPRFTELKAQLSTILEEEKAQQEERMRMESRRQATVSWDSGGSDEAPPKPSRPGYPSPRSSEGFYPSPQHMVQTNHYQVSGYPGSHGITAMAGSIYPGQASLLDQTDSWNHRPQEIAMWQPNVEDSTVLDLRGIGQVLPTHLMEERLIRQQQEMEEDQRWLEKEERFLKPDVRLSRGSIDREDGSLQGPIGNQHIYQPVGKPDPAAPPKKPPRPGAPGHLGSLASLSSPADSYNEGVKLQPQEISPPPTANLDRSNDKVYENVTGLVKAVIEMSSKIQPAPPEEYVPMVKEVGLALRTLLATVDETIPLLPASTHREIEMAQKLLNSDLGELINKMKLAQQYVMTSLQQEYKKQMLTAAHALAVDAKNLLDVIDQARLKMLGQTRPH
Chain of Luciferin 4-monooxygenase (Photinus pyralis) (P08659 whole entry, looked up): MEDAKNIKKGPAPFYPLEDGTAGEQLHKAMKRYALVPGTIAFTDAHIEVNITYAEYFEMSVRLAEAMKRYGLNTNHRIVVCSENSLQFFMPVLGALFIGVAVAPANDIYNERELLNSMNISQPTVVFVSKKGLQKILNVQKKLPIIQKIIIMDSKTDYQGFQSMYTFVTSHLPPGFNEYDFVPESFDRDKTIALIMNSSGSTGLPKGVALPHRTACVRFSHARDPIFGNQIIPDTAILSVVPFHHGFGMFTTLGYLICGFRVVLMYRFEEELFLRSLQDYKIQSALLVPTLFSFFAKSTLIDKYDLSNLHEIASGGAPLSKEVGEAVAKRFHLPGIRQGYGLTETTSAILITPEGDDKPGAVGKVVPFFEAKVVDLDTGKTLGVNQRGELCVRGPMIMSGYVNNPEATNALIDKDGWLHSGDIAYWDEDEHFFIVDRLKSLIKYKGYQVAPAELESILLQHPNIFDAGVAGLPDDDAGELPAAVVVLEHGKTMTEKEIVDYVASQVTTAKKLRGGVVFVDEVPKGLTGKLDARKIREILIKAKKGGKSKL
Chain of Fibroblast growth factor 2 (Homo sapiens) (P09038 whole entry, looked up): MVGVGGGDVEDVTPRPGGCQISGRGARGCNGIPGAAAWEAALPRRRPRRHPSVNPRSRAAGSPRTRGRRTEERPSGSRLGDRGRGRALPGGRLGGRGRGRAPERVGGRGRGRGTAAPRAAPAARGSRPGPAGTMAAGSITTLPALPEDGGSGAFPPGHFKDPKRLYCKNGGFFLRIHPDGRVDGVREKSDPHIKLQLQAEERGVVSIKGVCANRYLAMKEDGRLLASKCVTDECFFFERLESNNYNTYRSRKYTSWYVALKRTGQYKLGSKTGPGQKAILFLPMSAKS
Chain of Follistatin (Homo sapiens) (P19883 whole entry, looked up): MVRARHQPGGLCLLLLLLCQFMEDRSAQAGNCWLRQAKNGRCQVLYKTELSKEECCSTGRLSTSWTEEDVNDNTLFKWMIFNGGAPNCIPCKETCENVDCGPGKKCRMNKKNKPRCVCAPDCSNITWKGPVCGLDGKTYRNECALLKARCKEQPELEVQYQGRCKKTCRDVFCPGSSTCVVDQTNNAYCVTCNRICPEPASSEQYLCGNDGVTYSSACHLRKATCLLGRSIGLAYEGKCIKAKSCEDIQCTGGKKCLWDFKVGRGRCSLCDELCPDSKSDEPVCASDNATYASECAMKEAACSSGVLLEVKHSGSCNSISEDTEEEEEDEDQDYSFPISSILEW

For `COC(=O)[C@@]1(Cc2ccccc2)[C@H]2c3cc(C(=O)N(C)C)n(Cc4ccc(OC)c(OC)c4)c3C[C@H]2CN1C(=O)c1ccccc1`, the composite z-score is 1.81 in assay [1]; 1.27 in assay [2]; 0.561 in [3]; 1.01 in assay [4]; 0.385 in assay [5]; -0.588 in [6]. Also, the composite z-score in assay [8] stood at 0.0922; in assay [9], 0.995. The z-score was 0.134 in [7] and 1.29 (inactive) in assay [10].
As for `CC(C)(C)OC(=O)CC[C@@]1(C(=O)N2CCCCC2)N=C(c2ccc(OCCCO)cc2)O[C@@H]1c1ccccc1`, the composite z-score came out at 1.87 in assay [1]; 1.25 in [2]; 0.744 in assay [3]; 1.02 in assay [4]; 1.09 in assay [5]; 1.04 in [6]. For the same compound, the composite z-score in [8] turned out to be 0.501; in assay [9], 1.27. For the same compound, the values for the z-score in assay [7] and in assay [10] were 1.09 and -1.73 (inactive), respectively.
`COc1cc2c(cc1O)C=[N+](Cc1cc3c(cc1Br)OCO3)CC2`: the composite z-score in assay [1] was -0.954; in [2] it was -1.07; in assay [3], -0.626; in [4], -2.07; in assay [5] it was -0.174; in [6], -0.659. For the same compound, the values for the composite z-score in [8] and in [9] were -0.553 and 0.248, respectively. The values for the z-score in [7] and in assay [10] were -0.784 and 0.807 (inactive), respectively.
Consider `COCCCNC(=O)[C@@]1(CCS(=O)(=O)c2ccccc2)N=C(c2ccc(OCCCO)cc2)O[C@H]1c1ccccc1N=[N+]=[N-]`, for which the composite z-score was 0.328 in assay [1]; 1.25 in [2]; -0.0191 in assay [3]; 1.02 in [4]; 1.3 in [5]; 0.786 in [6]. For the same compound, the composite z-score in assay [8] was determined as 1.27; in assay [9], 1.01. The z-score in [7] was -0.341; in assay [10], -8.3 (active).
For the compound `NC(=O)[C@@H]1[C@H]2C(=O)O[C@H](c3ccccc3)[C@H](c3ccccc3)N2[C@H](c2ccc(OCCO)cc2)[C@@]12C(=O)Nc1ccc(C#CC3=CCCCC3)cc12`, the composite z-score in assay [1] is 0.823; in [2], 1.21; in assay [3], 1.33; in assay [4] it was 1.01; in assay [5], 1.22; in assay [6], 0.413. Besides, the composite z-score stood at 0.741 in assay [8] and 0.632 in assay [9]. Besides, the z-score in assay [7] is -1.87; in [10], -2.48 (inactive).
Consider `COc1ccc(C(=O)Nc2ccc(CN3C(=O)[C@]4(O[C@H](CC(=O)N5CCC[C@H]5CO)[C@@H]([Si](C)(C)c5ccc(OC)cc5)[C@@H]4C)c4ccccc43)cc2)cc1`, for which the composite z-score in [1] was found to be 1.91; in assay [2], 1.15; in [3], 0.297; in assay [4], 0.81; in assay [5] it was 1.06; in assay [6], 1.44. Besides, the composite z-score in assay [8] amounted to 0.942; in assay [9], 0.601. Further, the z-score in [7] was 0.195; in assay [10], -1.08 (inactive).
Regarding `COc1ccc([C@H]2C[C@H]3C(Br)=C[C@@]2(CO)C(=O)[C@]32CO2)cc1`, the composite z-score in assay [1] is -0.436; in [2] it was -0.99; in [3], 0.125; in assay [4], 0.281; in assay [5] it was -0.0737; in assay [6], -0.441. The composite z-score in assay [8] was -0.271; in assay [9], 0.138. The z-score is -0.592 in assay [7] and 0.601 (inactive) in assay [10].
For the compound `COC(=O)c1c2oc(c1C(=O)OC)C(=O)NC1(CCCCC1)c1cn(nn1)C[C@H](Cc1ccccc1)NC(=O)N[C@H](CO)CC2`, the composite z-score in assay [1] was found to be 0.842; in [2] it was 0.494; in [3], 0.244; in assay [4], 0.94; in [5], 0.437; in assay [6], 0.0141. Further, the composite z-score is 0.609 in assay [8] and 0.831 in assay [9]. For the same compound, the z-score in [7] is 0.304; in assay [10], 0.893 (inactive).
Consider `COc1ccc(C#Cc2ccc3c(c2)[C@]2(C(=O)N3)[C@H](c3ccc(O)cc3)N3[C@H](c4ccccc4)[C@H](c4ccccc4)OC(=O)[C@H]3[C@@H]2C(=O)N2CCc3cc(OC)c(OC)cc3C2)cc1`, for which the composite z-score in assay [1] came to 0.645; in assay [2], 1.19; in assay [3], 0.174; in [4], 0.933; in assay [5], 1.15; in [6] it was 1.36. In addition, the composite z-score is 1.12 in assay [8] and 0.384 in assay [9]. The results for the z-score in assay [7] and in [10] were -0.577 and -0.798 (inactive), respectively.
With `OCCCC1=CC(C2CC2)N(Cc2cccc(OC(F)(F)F)c2)CC1` (stereo not given), the composite z-score is -0.103 in assay [1]; -0.208 in assay [2]; 0.227 in assay [3]; -2.53 in [4]; -0.306 in [5]; -0.338 in assay [6]. The figures for the composite z-score in [8] and in [9] were 0.32 and -0.0444, respectively. The z-score in [7] was 0.00271; in [10] it was 0.382 (inactive).
As to `C=CC[C@@]1(C(=O)N2CCCCC2)N=C(c2ccc(OCCCO)cc2)O[C@@H]1c1ccccc1N=[N+]=[N-]`, the composite z-score in assay [1] turned out to be 2.24; in assay [2] it was 1.23; in assay [3], 0.407; in assay [4] it was 0.957; in assay [5] it was 1.09; in assay [6] it was 0.162. Further, the results for the composite z-score in assay [8] and in [9] were 0.0928 and 1.06, respectively. Moreover, the z-score in [7] was -0.35; in assay [10], -10.4 (active).
With `COCCOC(=O)N1C(=O)[C@@]2(c3cc(C#CC4=CCCCC4)ccc31)[C@H](c1ccc(OCCO)cc1)N1[C@H](c3ccccc3)[C@H](c3ccccc3)OC(=O)[C@H]1[C@@H]2C(=O)N1CCc2cc(OC)c(OC)cc2C1`, the composite z-score in assay [1] worked out at 0.936; in [2] it was 1.19; in assay [3] it was 0.647; in [4], 0.874; in [5], 0.989; in assay [6], 1.32. The results for the composite z-score in [8] and in assay [9] were 1.11 and -0.0709, respectively. Further, the z-score in assay [7] was -0.729; in assay [10], -2.35 (inactive).
`CCOC(=O)C[C@H]1[C@H](OC(=O)c2ccc(-c3ccccc3)cc2)[C@@H](NC(=O)c2ccccc2)c2cc(OCCCO)ccc2N1C(=O)c1ccc2ccccc2n1`: the composite z-score is 0.241 in assay [1]; 1.06 in assay [2]; 0.426 in [3]; 0.836 in assay [4]; -0.0321 in [5]; -0.0974 in [6]. For the same compound, the values for the composite z-score in assay [8] and in assay [9] were -0.329 and 0.693, respectively. In addition, the z-score in [7] is -0.0602; in [10] it was 0.0119 (inactive).
On to `CS(=O)(=O)CCOC(=O)C1=CC(CCCO)=CC(C2CC2)N(Cc2cc3c(cc2Br)OCO3)C=C1C(=O)OCCS(C)(=O)=O` (stereo not given), for which the composite z-score in assay [1] was 1.97; in assay [2] it was 0.419; in [3] it was -0.0438; in assay [4], 1.01; in assay [5] it was 1.18; in [6] it was 0.198. Further, the results for the composite z-score in assay [8] and in assay [9] were 0.477 and 1.15, respectively. The z-score was 1.29 in [7] and -0.395 (inactive) in assay [10].
Turning to `O=C1NC(=O)C2C1C=CC(C(O)C1CC=CCC1)N2Nc1ccccn1` (stereo not given), the composite z-score was 1.33 in [1]; -0.264 in assay [2]; -0.599 in assay [3]; -0.0881 in assay [4]; 0.585 in assay [5]; 0.582 in assay [6]. Also, the composite z-score was 0.616 in [8] and 0.763 in assay [9]. In addition, the z-score in assay [7] is 0.692; in assay [10], -1.13 (inactive).
As for `O=C1C2C=CC(C(O)C=Cc3ccc([N+](=O)[O-])cc3)N(Nc3ccccc3F)C2C(=O)N1c1ccccc1` (stereo not given), the composite z-score in [1] turned out to be 1.41; in [2], 1.23; in assay [3] it was 0.545; in assay [4] it was 0.995; in assay [5] it was 1.11; in assay [6], 0.211. The results for the composite z-score in assay [8] and in assay [9] were 0.522 and 1, respectively. Moreover, the z-score in assay [7] is -0.607; in assay [10], -0.252 (inactive).
With `CCOC(=O)[C@H]1C/C=C/C[C@H](C(=O)OCC)C(=O)O[C@H]2[C@@H](OC)O[C@H](CO)[C@@H](OC(=O)c3ccc(Br)cc3)[C@@H]2OC1=O`, the composite z-score came to 0.272 in assay [1]; 0.189 in assay [2]; 0.143 in assay [3]; 0.223 in [4]; 1.06 in [5]; 1.06 in assay [6]. In addition, the results for the composite z-score in assay [8] and in [9] were 0.31 and 0.329, respectively. The figures for the z-score in [7] and in assay [10] were 2.47 and -0.0361 (inactive), respectively.
